SUMO Mot1 rescue: SUMOylation pathway inhibition by Mot1-301 growth rescue; S. cerevisiae Mot1-301 growth rescue, ATP luminescence, 38.5C; percent above DMSO median, 100 means doubled; growth rescue, % at 18.8 µM; hit rate 1% among 320,000; AID 2716;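 active = every valid replicate shows activation above 250% relative to neutral control wells; inactive = the rest, any valid replicate at or below 250%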;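 note: OY570 slx delta 5 strain wells were the positive control but not used for scaling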
ATG4B inhibitor: inhibitors of human ATG4B cysteine protease; Q9Y4P1; ATG4B cleavage of LC3-PLA2, NBD-HPC fluorescence, 1 h; inhibition, % at 8.33 µM; hit rate 0.51% among 340,000; AID 504462; in the data active = inhibition above about 40%
NadD block: NadD (S. aureus) enzyme inhibition. purified NadD enzyme, colorimetric absorbance read-out. inhibition, % at 20 µM. hit rate 0.78% among 360,000. AID 602399; in the data active = inhibition above about 26%
FAS TE block: blocks the thioesterase domain of human fatty acid synthase; P49327; recombinant FAS-TE, OMFH fluorogenic substrate, fluorescence endpoint; inhibition, % at 15 µM; hit rate 0.67% among 360,000; AID 602261;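 active = compounds whose normalised, plate-corrected inhibition of enzyme fluorescence in the single-dose primary screen is 50% or more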;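 note: 0% = DMSO with enzyme and 100% = substrate without enzyme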
Calb FLC: C. albicans growth modulation with fluconazole; C. albicans CaCi-2 (fluconazole-resistant clinical isolate) + fluconazole, Alamar Blue growth, 48 h; growth inhibition, % (test concentration not listed); hit rate 0.57% among 300,000;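 active = growth inhibition above about 58% in most replicates, limit read from the data, passing the limit was not always enough; inconclusive = exactly half the replicates above a set limit; inactive = most replicates below a set limit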;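 note: all wells also contain fluconazole at 8 µg/ml as a sub-toxic cotreatment; 0% = median of DMSO wells and 100% = median of geldanamycin control wells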
ATG4B conf: ATG4B (human) inhibition, single-dose confirmed | shares compounds with ATG4B inhibitor | ATG4B protease fluorescent substrate cleavage assay | inhibition, % at 8.33 µM | hit rate 92% among 320; in the data active = inhibition above about 39%
PLA2 ctr: inhibits human PLA2, flagging false ATG4B inhibitors; hit rate 66% among 1,600; inhibition, % at 8.33 µM; shares compounds with ATG4B inhibitor; purified PLA2, NBD-C6-HPC fluorescence, 45 min; in the data active = inhibition above about 50%
An asterisk follows results filed as active; u = inconclusive; x = no result given. This is a sample that favours compounds with a hit; in the whole collection about 3.1% have one here.

SMILES | SUMO Mot1 rescue | ATG4B inhibitor | NadD block | FAS TE block | Calb FLC | PLA2 ctr | others
Fc1ccc(CSc2nc3ccccc3[nH]2)c2ccccc12 | 112 | 66* | -1 | 11 | 6 | 74*
COc1cc2oc(=O)cc(-c3ccc(-c4ccc(CO)cc4)cc3)c2c(OC)c1OC | x | -4 | -10 | 11 | x | x
NC(=O)CSc1nc2ccc([N+](=O)[O-])cc2[nH]1 | 0 | 42* | -6 | 7 | 7 | 40 | ATG4B conf=69*
CC(C)[C@H](NC(=O)[C@@H]1CSC2c3ccccc3C(=O)N21)C(=O)NCc1ccncc1 (stereo not given in full) | 5 | -8 | -7 | -5 | 12 | x
O=S(Cc1ccccc1)CC(O)(c1ccc(Cl)cc1)c1ccc(Cl)cc1 (stereo not given) | x | 55* | -7 | 34 | 43 | 60*
O=C(C1CCN(S(=O)(=O)c2ccc(-n3cnnn3)cc2)CC1)N1CCCCC1 | 10 | -7 | -4 | 7 | -2 | x
CCc1oc2ccccc2c1C(=O)c1cc(Br)c(O)c(Br)c1 | -34 | 96* | 5 | 17 | x | 96*
COCCN(C(=O)c1ccc(N2C(=O)c3ccccc3C2=O)cc1)c1c(N)n(CC(C)C)c(=O)[nH]c1=O | x | -6 | 3 | -6 | x | x
CC1(c2nnnn2-c2ccc3c(c2)OCCO3)CCC(=O)N1CC1CCCCC1 (stereo not given) | x | x | 0 | -8 | x | x
Cc1ccc(-c2c3c(nc4sc(C(N)=O)c(N)c24)CCC3)cc1 | -8 | 55* | 6 | -2 | -5 | 59*
c1ccc(Cn2c3ccccc3c3nnc(SCCN4CCCCC4)nc32)cc1 | -4 | 0 | 5 | 22 | 8 | x
O=C(O)Cn1c(SCCOc2ccccc2)nc2ccccc21 | -22 | 0 | 4 | 4 | 7 | x
O=c1[nH]c(C2CCN(S(=O)(=O)c3ccc(C(F)(F)F)cc3)CC2)nc2c1nnn2Cc1ccccc1 | -6 | -9 | 16 | -13 | 23 | x
O=C(NN=C1CCCCCC1)c1cccs1 | 2 | -2 | 1 | -2 | -12 | x
N#Cc1c(NC(=S)NC(=O)C2CCCC2)sc2c1CCCCC2 | 4 | 74* | 14 | 16 | -5 | -11
O=S(=O)(Nc1cc2nc3ccccc3nc2n1Cc1ccccc1)c1ccc(Cl)cc1 | -19 | 45* | 24 | 39 | 25 | 32
Nc1c(-c2ccccc2)c(CSc2nc3ccccc3[nH]2)nn1-c1cccc(Cl)c1 | -7 | 43* | 26 | 17 | 6 | 58*
C=CCOC(=O)c1cc(-c2ccc(/C=C3\C(=O)NC(=O)C(C#N)=C3C)o2)ccc1Cl | x | 70* | 69* | 7 | x | 50
Cc1cccc(-n2c(CCc3ccccc3)nnc2SCC(=O)c2ccccc2)c1 | 13 | 72* | 5 | 30 | -3 | 75*
N#CC1c2ccccc2C=CN1C(=O)N(c1ccccc1)c1ccccc1 (stereo not given) | x | 4 | 8 | 24 | x | x
CN(CC(=O)Nc1cccc(F)c1)C(=O)CN1C(=O)C2CCCCC2C1=O (stereo not given) | 5 | -1 | 0 | -7 | x | x
O=C(CSCc1c(F)cccc1Cl)NNC(=S)NC1CCCCC1 | -4 | 66* | 5 | 3 | -4 | 63*
O=C(CN(C(=O)CNC(=O)c1ccco1)c1ccc2c(c1)OCO2)NC1CCCCC1 | -4 | 0 | 4 | 16 | 10 | x
CCCCc1nnc(NC(=O)CSc2nc(O)c(Cc3ccccc3)c(=O)[nH]2)s1 | -1 | 0 | 1 | -4 | -4 | x
COc1ccc(CCNC(=O)NC2CCCCC2)cc1OC | -10 | -1 | 2 | -8 | -6 | x
SMILES | SUMO Mot1 rescue | ATG4B inhibitor | NadD block | FAS TE block | Calb FLC | PLA2 ctr | others
CCCOc1ccc2ccccc2c1/C=C1\SC(=O)NC1=O | -11 | x | -5 | 12 | 45 | 34
CN(CC(=O)Nc1cccc2ccccc12)C(=O)c1cccc(S(=O)(=O)N(C)C)c1 | -2 | -1 | -1 | -1 | -19 | x
O=C(NC(=S)Nc1ccc(Cc2ccncc2)cc1)c1ccccc1F | 45 | 52* | 3 | 7 | 0 | 56*
O=C(Nc1ccccc1Cl)C1C(c2ccccc2)C1(Cl)Cl (stereo not given) | 22 | 52* | -4 | 29 | -17 | 56*
COc1cccc(OC)c1C(=O)Nc1cccc(-c2nc3ccccc3[nH]2)c1 | -1 | 53* | 6 | 4 | 0 | 62*
O=C(CCCn1c(=S)[nH]c2cc3c(cc2c1=O)OCO3)N1CCN(c2ccccc2F)CC1 | 10 | 51* | 11 | 19 | 5 | 54*
C/C(=N\NC(=O)c1ccc(OC2CCCC2)cc1)c1ccc(O)cc1 | -3 | 41* | 1 | 0 | -4 | 48
COc1ccc(NC(=O)c2ccco2)cc1NC(=O)c1c(OC)cccc1OC | 112 | 46* | 1 | -3 | 2 | 52*
COc1cc(NC(=O)COC(=O)c2ccccc2F)cc(OC)c1 | 12 | 6 | -13 | 3 | -1 | x
CN(CC(=O)Nc1ccc(Cl)c(C(F)(F)F)c1)C(=O)C1CC(=O)N(C2CCCC2)C1 (stereo not given) | -17 | -15 | 12 | 9 | x | x
O=c1[nH]c(=S)[nH]c2c1C(c1ccc(Br)cc1)c1c([nH]c(=S)[nH]c1=O)O2 | -22 | 53* | 20 | 0 | 7 | 1 | ATG4B conf=15
CCC(C)Sc1ccc([C@H]2N[C@@](Cc3ccccc3)(C(=O)OC)[C@H]3C(=O)N(C)C(=O)[C@@H]23)cc1 (stereo not given in full) | 1 | -8 | -8 | 29 | -11 | x
CC(C)NS(=O)(=O)c1ccc(CCC(=O)NCc2cccnc2)cc1 | -16 | -6 | -6 | -9 | -1 | x
C=CCn1c(SCC(=O)c2ccccc2)nnc1-c1cc2ccccc2o1 | 173 | 62* | -2 | 13 | 25 | 62*
CC(C)c1ccc(NC2CCCN(C(=O)CCN3Cc4ccccc4C3=O)C2)cc1 (stereo not given) | 4 | 44* | -5 | 1 | -1 | 38 | ATG4B conf=73*
COc1cccc2c1C(=O)c1c(O)c3c(c(O)c1C2=O)C[C@@](O)(C(C)=O)C[C@@H]3O[C@H]1C[C@H](N)[C@H](O)[C@H](C)O1 | x | -24 | -8 | -149 | x | x
O=C(Oc1c(-c2ccccc2)c(=O)n2c3c(cccc13)CC2)c1ccc(F)cc1 | -28 | 66* | 0 | 10 | 2 | 45 | ATG4B conf=62*
CC(=O)Nc1ccc(S(=O)(=O)Nc2cccc(NC(=O)c3ccco3)c2)cc1 | 7 | 2 | 5 | -1 | 14 | x
O=C(NC1CCCC1)C(c1ccncc1)N(C(=O)Cc1cccs1)c1ccc(F)cc1 (stereo not given) | 4 | 10 | -8 | -2 | -4 | x
C[C@@H]1CN([C@H](C)CO)C(=O)c2cccc(NC(=O)Nc3ccc(F)cc3)c2O[C@H]1CN(C)C(=O)Nc1ccc(C(F)(F)F)cc1 | -14 | -16 | -11 | 37 | x | x
O=C(Cc1cccc(NC(=O)C2CCCN(C(=O)C3CCCC3)C2)c1)Nc1ccc(C(=O)N2CCCCC2)cc1 (stereo not given) | x | -8 | 11 | -6 | x | x
COc1ccc(C(=O)COc2ccc(C(C)=O)cc2OC)cc1OC | x | -12 | -1 | -2 | x | x
N#Cc1sc(C(N)=O)c(-c2ccccc2)c1-c1ccccc1 | 1 | 68* | -9 | -1 | 5 | 66*
